Source: PubChem
KB-3-1 cytotox: qHTS assay for MDR1-selective chemotherapeutics: Primary screen using the parental adenocarcinoma cell KB-3-1; KB-3-1 viability, CellTiter-Glo ATP luminescence, 72 h; AID 1347075, 2019; 1.4% of 400,000 active; Potency, µM (highest dose often 46.1 µM), actives largely listed as cytotoxic; further: nearly all actives have a fitted effect of over 60% in size
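KB-3-1 cells, DMEM (no phenol red) + 10% FBS; compound by pin transfer, 72 h, 37 °C. Readout: CellTiter-Glo luminescence after 10 min. Data normalized, curve-fitted.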
SW480 rereplic: A quantitative high throughput screen for small molecules that induce DNA re-replication in SW480 colon adenocarcinoma cells; SW480 DNA re-replication, Hoechst DNA content imaging, 48 h; Potency, µM (highest dose often 46.1 µM), hits mostly activators; 1.8% of 340,000 active; AID 624297, 2012; further: nearly all actives have a fitted effect of over 55% in size
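Cells (250 per well) received 23 nL compound or DMSO by pin tool and were kept 48 hr at 37 C, 5% CO2. Nuclei were then stained with Hoechst for 40 min and scanned for DNA content.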
KB-V1 cytotox: qHTS assay for MDR1-selective chemotherapeutics: Primary screen using the drug-selected MDR subline cells KB-V1. KB-V1 MDR cells viability, CellTiter-Glo, 72 h. Potency, µM (series often up to 46.1 µM), usual class: cytotoxic. 3.4% of 400,000 active. AID 1347076, 2019; further: nearly all actives have a fitted effect of over 60% in size
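Cytotoxicity via CellTiter-Glo luminescence after 72 h compound exposure at 37 degrees C. Cells: drug-selected KB-V1 line, DMEM phenol-red free plus 10% FBS. Compounds tested at multiple concentrations; normalized data fitted to concentration-effect curves.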
MCF10A rerep: A quantitative high throughput screen for small molecules that induce DNA re-replication in MCF 10a normal breast cells. Potency, µM (doses to about 46.1 µM), usual class: activators. 2.9% of 350,000 active. AID 624296, 2012. MCF 10A DNA re-replication, Hoechst nuclear intensity, 48 h; further: nearly all actives have a fitted effect of over 50% in size
ELG1 DNA repair: qHTS screen for small molecules that inhibit ELG1-dependent DNA repair in human embryonic kidney (HEK293T) cells expressing luciferase-tagged ELG1; HEK293T ELG1-luciferase reporter, luminescence, 16 h; DNA damage induced by 5-fluorouridine; Potency, µM (top dose mostly 46.1 µM), most hits filed as inhibitors; 2.3% of 330,000 active; AID 504467, 2011; further: nearly all actives have a fitted effect of over 55% in size
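Quantitative HTS, concentration-response format. 2,000 cells/well co-treated with 5-fluorouridine and compound, 16 hr in 5% CO2 at 37 °C; ONE-Glo luminescence read after 30 min.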
A number is an active result; - = inactive; ? = inconclusive; . = not tested or not shown. Most compounds without a hit are left out; they make up all but 8.2% or so of the library. The call rests on the fitted dose curve; in most records, active means well fitted curve in the direction sought with a large enough effect; inconclusive means small, poorly fitted or top-dose-only effect, or another doubt; inactive means no such curve, though single readings can be large; an effect the other way counts as inactive or inconclusive.

SMILES	KB-3-1 cytotox	SW480 rereplic	KB-V1 cytotox	MCF10A rerep	ELG1 DNA repair
Cc1n[nH]c(C)c1CCCOc1ccccc1	-	-	-	-	-
Brc1ccc2c(c1)C(c1cccs1)=NNC(c1cccnc1)=N2	-	-	20.6µM	-	-
COc1cc(NS(=O)(=O)c2ccc(Br)s2)cc(OC)c1	?	-	16µM	-	-
COc1ccc(-n2nc(C(=O)NCC(=O)N3CCN(c4ccccc4)CC3)c3ccccc3c2=O)cc1OC	-	-	-	-	-
COc1ccc(C)cc1NC(=O)CSc1ncc2c(n1)-c1ccc(Cl)cc1N(Cc1ccccc1)S2(=O)=O	-	.	-	.	.
Cc1ccc(NC2=C(Cl)C(=O)OC2OC(=O)c2ccco2)cc1 (stereo unspecified)	-	21µM	-	?	-
Cc1cccc(C)c1NC(=O)CN1C(=O)COc2ccccc21	-	-	-	-	-
CCOC(=O)c1cc(C)sc1NC(=O)CN1CCN(C(=O)c2ccco2)CC1	-	-	-	-	-
Cc1cc(Cl)c(S(=O)(=O)N2CCCC2)cc1OCC(=O)NC1CCCCC1	-	-	-	-	13µM
O=C(Nc1ccc(OC(F)F)c(Cl)c1)c1cccc(OC(F)F)c1	?	-	18µM	-	?
CCCCN1CC(=O)N2[C@H]3c4ccccc4OC[C@@H]3[C@H](C(=O)OCC)[C@]2(C)C1=O	-	-	-	?	-
CN(CCOc1ccc(Cl)cc1)C(=O)C1CCN(C(=O)c2ccc(F)cc2)CC1	.	-	.	-	-
CNc1ccccc1C(=O)OCC(=O)N1CCc2ccccc2C1	-	.	-	.	.
Cc1ccc(S(=O)(=O)N2CCN(C(=O)COC(=O)C3CCC3)CC2)c(C)c1	-	-	-	-	-
CCOCCCNc1nc2ccccc2n2c(CC)nnc12	-	.	-	.	.
CC(=O)Oc1ccc(C(=O)Nc2cccc(NC(=O)c3ccco3)c2)cc1	-	-	-	6.5µM	-
CN1CCN(CC(O)(c2ccc(Cl)cc2)c2ccc(Cl)cc2)CC1	-	-	-	-	-
COc1ccc(NC(=O)C(c2ccccn2)N(C(C)=O)c2ccc(C)cc2)cc1 (stereo unspecified)	-	-	18µM	-	?
Nc1nc(-c2cc(O)ccc2[N+](=O)[O-])cc(-c2ccccc2)c1[N+](=O)[O-]	-	23.1µM	-	1.84µM	-
CCc1ccccc1NC(=S)N1CCN(c2ccccn2)CC1	-	-	-	-	-
CCOC(=O)c1cc(-c2ccc3c(c2)OCCO3)nc2c1c(C)nn2CCC#N	-	?	-	12µM	6.5µM
COc1ccc(O)c(-c2nc(N)nc(N)n2)c1	?	?	-	7.3µM	-
Cc1ccc(C)c(OCCCCN2CCNCC2)c1C	-	-	-	-	-
CC(=O)Cn1cnc2c(cnn2-c2ccc(F)cc2)c1=O	-	.	-	.	.
CCOc1ccc(C(=O)Nc2ccc(S(=O)(=O)N3CCCCC3c3cccnc3)cc2)cc1 (stereo unspecified)	?	.	-	.	.
SMILES	KB-3-1 cytotox	SW480 rereplic	KB-V1 cytotox	MCF10A rerep	ELG1 DNA repair
Oc1[nH]c2ccccc2c1N=Nc1nc2ccccc2s1	-	-	-	-	?
Cc1ccc(S(=O)(=O)N2c3ccccc3OCC2c2ccccc2)cc1 (stereo unspecified)	?	?	?	16µM	?
CN(Cc1ccccc1OCCO)CC1CCCN(CCc2ccc(Cl)cc2)C1 (stereo unspecified)	-	-	?	?	-
N#Cc1c(Cl)nsc1NC(=O)c1ccccc1	?	-	7.31µM	?	2.91µM
O=[N+]([O-])c1cccc(SSc2cccc([N+](=O)[O-])c2)c1	-	18µM	-	?	.
CCOC(=O)c1cc(-c2ccc(C)cc2)n(CC(=O)Nc2cc(C)ccc2C)c1C	-	.	-	.	.
c1cnc(N2CCN(c3nc4ccccc4n4cnnc34)CC2)nc1	?	-	7.3µM	-	-
COc1cc(/C=C/C(=O)c2ccc(NS(=O)(=O)c3ccc(C)cc3)cc2)ccc1OC(F)F	-	?	?	23µM	?
